According to PubChem BioAssay (NCI):
The panel holds about 79,000 compounds, 15% with a hit somewhere; the sample as a whole holds those more often. A number with no mark means an inactive call. Active and inactive are the calls of the source. No stated cut-off is given here; in the data, active means growth inhibition above about 70%; inactive means the rest.

Legend:
[1] = NCI Yeast Anticancer Drug Screen. Data for the rad50 strain (AID 155);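 further: 0% = growth of vehicle-only cultures of the same strain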; conditions: S. cerevisiae rad50 strain growth inhibition; at 50.0 µM; stronger effect = higher value
Method in brief: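 Yeast carrying a defined DNA repair defect were exposed to test compounds, and growth was compared with vehicle-treated controls to give percent inhibition.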

[2] = NCI Yeast Anticancer Drug Screen. Data for the sgs1 mgt1 strain (AID 161);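 further: 0% = growth of cultures given vehicle only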; conditions: S. cerevisiae sgs1 mgt1 strain, at 50.0 µM, stronger effect = higher value
Method in brief: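 Inhibition of yeast growth, normalised to vehicle-treated controls, is reported for a strain bearing genetic alterations in DNA damage repair.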

[3] = NCI Yeast Anticancer Drug Screen. Data for the cln2 rad14 strain (AID 165);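 further: 0% = growth equal to vehicle treated cultures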; conditions: S. cerevisiae cln2 rad14 strain, at 50.0 µM, stronger effect = higher value
Method in brief: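 Growth of compound-exposed yeast (cln2 rad14 genotype) measured and expressed as inhibition relative to vehicle.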

[4] = NCI Yeast Anticancer Drug Screen. Data for the mlh1 rad18 strain (AID 175); conditions: S. cerevisiae mlh1 rad18 strain growth inhibition; at 50.0 µM; stronger effect = higher value
Method in brief: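 In this whole-cell yeast screen, a strain with altered DNA damage repair is challenged with compound, and its growth is measured against matched vehicle-treated controls.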

[5] = NCI Yeast Anticancer Drug Screen. Data for the bub3 strain (AID 167); conditions: S. cerevisiae bub3 mutant strain, at 50.0 µM, stronger effect = higher value
Method in brief: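 Compounds were applied to a genetically altered yeast strain carrying a cell-cycle control defect. Growth inhibition was scored against vehicle-treated controls.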

[6] = NCI Yeast Anticancer Drug Screen. Data for the mec2-1 strain (AID 157); conditions: S. cerevisiae mec2-1 strain, at 50.0 µM, stronger effect = higher value
Method in brief: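 Test agents were screened against the mec2-1 yeast strain, with defined DNA repair or cell cycle alteration. Growth was scored as inhibition against vehicle-only controls.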

Row | Structure (SMILES) | growth inhibition [1] [%] | growth inhibition [2] | growth inhibition [3] [%] | growth inhibition [4] | growth inhibition [5] [%] | growth inhibition [6] [%]
1 | CCO/C=N\C1=C(C#N)SC2=N/C(=C\c3ccc(OC)cc3)C(=O)N21 | -7.4 | 7.35% | 6.45 | -57.8% | – | –
2 | O=C1CCC2CN3CCc4c([nH]c5ccccc45)C3CC2C1 (stereo not given) | 26.2 | – | – | 32.7% | – | –
3 | Cn1c2c(c3ccccc3c1=O)C(=O)c1ccccc1-2 | 43 | 9.3% | 26.1 | -23.7% | – | –
4 | CC(C)(C)c1cc(C2COC(=O)COCCOCC(=O)OCCOCCO2)cc(C(C)(C)C)c1O (stereo not given) | 12.5 | -10.4% | – | -60.5% | -23.3 | –
5 | COc1ccc(-c2nc3ccccc3c(=S)n2OC(C)=O)cc1 | 68.5 | 82.1% (active) | 27.2 | 78.2% (active) | – | –
6 | COC(=O)CCNCc1ccccc1 | -7.25 | – | – | 10.4% | – | -41.6
7 | c1ccc(-c2cccc3ccccc23)cc1 | 32.6 | 2.65% | – | 16.4% | -11.2 | –
8 | Cc1ccc(CNc2cccc([N+](=O)[O-])c2)cc1 | 8.6 | – | – | 1.8% | – | –
9 | O=[N+]([O-])c1cccc(C=Nc2cccc(C(F)(F)F)c2)c1 | 6.95 | – | – | -12.2% | – | 4.35
10 | CCOC(=O)c1sc(N)c(C(=O)OCC)c1C | -38.2 | – | – | -20.1% | – | –
11 | ClCCCC1(CCCCl)OCCO1 | -21.3 | – | – | -2.2% | – | -25.1
